# Measurements reported in ChEMBL document CHEMBL4888484, “Replenishing the malaria drug discovery pipeline: Screening and hit evaluation of the MMV Hit Generation Library 1 (HGL1) against asexual blood stage Plasmodium falciparum ,using a nano luciferase reporter read-out” (2022).
# Values joined by “and” are separate entries in the source; they are usually repeats but may differ in a detail not shown here. Identical values can stand only once. Among all 4,800 compounds or so, about 420 (8.8%) showed an effect of 50% or more. The list comes from a sample in which strong results are over-represented; it also holds similar structures and randomly drawn compounds.
# Test system: Plasmodium falciparum
# Test: Confirmatory screen in NF54 nanoGlo assay, in single point, at 2uM, 72h
# Format: functional, Erythrocyte
# Details: timepoint 72 hour
SMILES,% Inhibition [%],% Inhibition (2 µM)
O=C1Nc2ccccc2O[C@H]2C[C@@H]1N(CC1CC1)C2,-10,
C#CCN(C(=O)c1ccncc1CC)c1nccs1,-10,
COc1ccc(-c2nccn3cc(C(=O)NCC(C)C)nc23)cc1,-2,
COC1(C)CC(NC(=O)C(C(C)C)N2CCCS2(=O)=O)C1(C)C (centres undefined),-9,
CCO[C@@H](C)C(=O)Nc1n[nH]c(Cc2cccc(F)c2)n1,-1,
CN1c2cc(C(=O)N3CCc4ccccc4C3)ccc2C(=O)N2CCCC[C@H]21,-6,
COc1ccc(C)cc1NC(=O)c1nn(-c2ccccc2)c2ccccc2c1=O,17,
CC[C@H](O)CN1CCC(Nc2ncnc3cc(Cl)ccc23)CC1,42,
Cc1ccc2c(c1)[C@@H](O)C[C@@H](C)N2C(=O)c1ccco1,-7,
CCOC(=O)c1nc(-c2cccnc2)cs1,-12,
Cc1ccc(CN2CCN(C[C@@H](O)Cn3c4ccccc4n4c(=O)cc(C)c(C#N)c34)CC2)c(C)c1,89,
CC(C)c1cc(CN(Cc2cc(C(C)C)c(O)c(C(C)C)c2)C2CCCCC2)cc(C(C)C)c1O,96,
CCC(=O)N1CCc2sc(C(=O)NC3CCN(Cc4ccccc4)CC3)cc2C1,-5,
CC(=O)Nc1ccccc1CC(c1c[nH]c2ccccc12)c1c[nH]c2ccccc12,0,
Cc1c(NC(=O)CC(C)(C)CC(=O)N2CCN(c3ccccc3F)CC2)c(=O)n(-c2ccccc2)n1C,2,
Cc1ccsc1NC(=O)OC(C)(C)C,1,
N#CC1(C#N)C(c2ccc(Cl)cc2)C1(C#N)C#N,11,
COC1CCCC1NC(=O)Nc1ncc(Br)cc1C (centres undefined),74,
C[C@@H](C(=O)Nc1cccc2ccccc12)c1ccc(-c2ccccc2)c(F)c1,-11,
COc1ccc(CC(=O)NCCn2c(C(F)(F)F)nc3ccccc32)cc1,42,
N#Cc1cnc(NC2CC3CCC2C3)cn1 (centres undefined),-8,
C[C@H](O)CNCc1ccc(Cl)cc1Cl,-8,
CN(C)C(=O)c1cc2c(s1)CC[C@H](C(=O)NCCN1CCOCC1)C2,6,
Cc1ccc(-c2cc(C(=O)Nc3nnc(C(C)C)s3)no2)cc1F,39,
COCCc1cc(NC(=O)Nc2sc(-c3ccccc3)nc2C)n(C)n1,14,

SMILES,% Inhibition [%],% Inhibition (2 µM)
CC1CCC(c2noc([C@H]3CCO[C@@H]3c3cncc(Br)c3)n2)CC1 (some centres undefined),52,
Cc1nc(N2CCC(c3nc(-c4ccccc4)no3)CC2)c2c(C)noc2n1,54,
CN(Cc1ccccc1)C(=O)C[C@H]1CCN(C(=O)c2cnccn2)C1,-1,
Cc1c(C(=O)NC[C@](C)(O)c2ccc(F)cc2F)cnn1C,7,
COc1ccc(Cl)cc1S(=O)(=O)N(C)[C@H]1CCc2n[nH]c(=O)n2CC1,-5,
CC(C)N(CC(=O)Nc1nccs1)Cc1ccccn1,68,
CC(C)c1cc(=O)[nH]c(-n2nc(C3CC3)cc2NC(=O)c2ccc(F)cc2)n1,93,
Cc1cc(=O)n(CC(=O)N2CCC(C)CC2)c(-c2ccc(F)cc2)n1,-4,
O=C(Nc1cccc(C(F)(F)F)c1)C(Oc1ccccc1)Oc1ccccc1,-20,
COc1ccc(OC)c(NC(=O)CN2CCc3[nH]c4ccc(F)cc4c(=O)c3C2)c1,72,
N#Cc1c(-c2ccccc2)cc(-c2ccccc2)nc1S(=O)(=O)Cc1ccccc1,35,
COC(=O)C1NS(=O)(=O)c2ccc(Cl)cc2C1(O)c1ccccc1F (centres undefined),-5,
Cc1nnc(NC(=O)[C@H](C)c2ccc(-c3ccccc3)c(F)c2)s1,-19,
CC(C)(C)CCS(=O)(=O)N1CCC[C@H]1C1CCCCC1,0,
CC(C)C(NC(=O)COc1ccccc1)C(=O)NCC(c1ccccc1Cl)c1c[nH]c2ccccc12 (centres undefined),69,
CC(C)(C)OC(=O)N1CCCC(C(O)C(F)(F)F)C1 (centres undefined),6,
CN1CCC(Nc2ncnc3c2cnn3C)C1c1ccc(Cl)cc1 (centres undefined),4,
COc1cccc(CNCCN2CCOCC2)c1OCc1ccc(Cl)cc1Cl,7,
Cc1nn(C)c(C)c1OCc1nnc(C2CCC2)n1C,-14,
Cc1c(C)n(C[C@@H](O)CNC2CCCC2)c2c(Cl)cccc12,-1,
COc1ccc(S(=O)(=O)N(C2CCCCC2)C2CCCCC2)cc1,-11,
CC(=O)c1cccc(NC(=O)Cc2c(C)nc3nc(C4CCCCC4)nn3c2C)c1,5,
CCCC[C@H](CC)C(=O)Nc1ccccc1C,7,
CC(C)C(=O)N1CC[C@H](CC(=O)NCc2ccccc2)C1,-4,
COc1ccc(-n2nnnc2[C@@H](NCCc2c[nH]c3ccccc23)C(C)C)cc1,-1,

SMILES,% Inhibition [%],% Inhibition (2 µM)
CCN(CC)C(=O)c1cnc2snc(C)c2c1N1CCC(C(=O)Nc2c(C)cc(C)cc2C)CC1,57,
COc1ccc(-c2nn3c(Cc4ccccn4)nnc3s2)cc1OC,4,
O=C(c1ccccc1)c1c[nH]c2c(F)cc(F)cc2c1=O,-5,
Cc1noc(C)c1CN1CCNC(=O)CC1,-11,
CC(C)Cn1c(C(F)(F)F)cnc1N,3,
CC1CCN(C[C@H]2CCCCCN2C(=O)NCCc2ccccc2)CC1,34,
CN1CCN(C(=O)C[C@@H]2CCN3C[C@@H]2/C=C\COc2ccccc2CN(C(=O)CC(C)(C)C)CC3=O)CC1,5,
Cn1nnc(Cn2nnc(-c3ccccc3)n2)n1,-11,
CCc1cc(C(=O)N(CC)c2ccccc2)c2c(C)noc2n1,-7,
COc1ccc(N2CCN(c3nccn4nc(-c5ccc(OC)c(OC)c5)cc34)CC2)cc1,-10,
O=C1CC(c2cccc(NC(=O)CCc3ccccn3)c2)CC(=O)N1,3,
COc1cccc(-c2nc(C)c(C(=O)Nc3n[nH]c(CC(C)C)n3)s2)c1,,78% and 70%
C[C@@](CO)(NC(=O)Nc1cc(-c2ccco2)ccc1F)C1CC1,-4,
Brc1cccc(-c2ccc(-c3cc(-c4ccccc4)nnc3-c3ccccc3)o2)c1,31,
CCCCN(CC)CCNC(=O)C1CCN(C2=NS(=O)(=O)C(c3ccc(OC)cc3)=C2C)CC1,32,
CC1CCCC(N2C(=O)c3ccccc3C2NCc2ccccc2)C1C (centres undefined),0,
CN(C(=O)C(C)(C)Nc1ncc(C(F)(F)F)cc1Cl)c1ccc(Cl)cc1,35,
COc1ncccc1CNC(=O)[C@@H]1CCN(c2cc(C)cc(C)c2)C1=O,3,
COc1ccc2nc(N3CN(Cc4ccccc4)CN(c4nc5ccc(OC)cc5s4)C3)sc2c1,3,
CCC(C)(CC)[C@@](O)(C#CC[N+]1(Cc2ccccc2)CCCCC1)c1ccccc1,7,
O=C(N1CCCN(c2nc3ccccc3nc2-c2ccccc2)CC1)C(Cl)(Cl)Cl,46,
COc1ccc2c(NC(=O)Cc3c(C)noc3C)n[nH]c2c1,0,
CCn1c(C)c(C)c2cc(C(=O)Nc3cccc(S(=O)(=O)N4CCOCC4)c3)ccc21,0,
Cc1nn(-c2ncc(C(F)(F)F)cc2Cl)c(=O)n1-c1cccc(F)c1,-4,
COc1ccccc1CN(C(=O)c1ccc(C)cc1)c1ccc(CC(=O)NCCN2CCCCC2)cc1,39,

SMILES,% Inhibition [%],% Inhibition (2 µM)
Cn1c(N)c(S(=O)(=O)N2CCN(c3ccccc3Cl)CC2)c(=O)n(C)c1=O,61,
Cc1ccc(-c2cn3c4ccccc4nc3n2CCN2CCN(C)CC2)cc1,2,
Oc1cc(CC[C@H]2CCCCN2)cc(-c2cnc3ccccc3n2)c1,73,
COC(=O)c1[nH]c(C)cc1NC(=O)C1=CCCCCC1,-2,
Cc1nc(N2CCC(C)CC2)ncc1-c1cc(=O)[nH]c(Nc2ccccc2)n1,-16,
CCc1nc2c(C(=O)N3CCOc4c(C)cc(C)cc43)ccnc2[nH]1,72,
COc1cccc(CC(=O)N2CCc3nc(N4CCC(C)CC4)nc(Oc4ccccc4OC)c3C2)c1,45,
CC(C)c1cc(=O)n(Cc2ccccc2Cn2cnc(C(C)C)cc2=O)cn1,-3,
COc1ccc(CCNc2nc(-c3ccc(OC)cc3F)c3c(N)n(-c4ccc(Cl)cc4)nc3n2)cc1,59,
Oc1nc(-c2cccc(C(F)(F)F)c2)sc1-c1ccccc1,0,
Cc1nn(C)cc1-c1nn(-c2nc(C3CC3)cc(C(F)(F)F)n2)c(-c2cn(C)nc2C)c1C,16,
O=C(CN1C[C@@H](c2ccccc2)Oc2ccccc2C1=O)Nc1ccccc1,-16,
Cn1ccc(NC(=O)c2n[nH]c3ccccc23)n1,-12,
CCOC(=O)CNc1ccc(F)c(Cl)c1,-6,
CCC1=NN2C(=NC(C(=O)O)=C[C@H]2c2ccc(O)cc2)N1,-7,
CCOCCc1nc(-c2ccccn2)c(CCOCC)nc1-c1ccccn1,10,
CCOC1CC(NC2CC(c3ccc(F)cc3)C2)C12CCC2 (centres undefined),67,
N#Cc1ccc(C(=O)N[C@H]2CCCc3c2cnn3-c2ccccn2)cc1,2,
CC(CNC(=O)NCC(O)C1CC1)c1ccc(F)c(F)c1 (centres undefined),3,
O=C(Nc1ccc(Cl)c(Cl)c1)Nc1ccc(Cl)cc1NC(=O)Nc1ccc(Cl)c(Cl)c1,65,
C[C@@]12CCCCN1CCCc1c2[nH]c2ccccc12,-15,
CC(C)CS(=O)(=O)Nc1ccccc1C(N)=O,-5,
Cc1cc(NC(=O)c2ccccn2)n(-c2nc3ccccc3o2)n1,88,
COc1ccc(Nc2nc(C(=O)Nc3ncc(C)s3)cs2)cc1OC,17,
